This note sets out measurements from PubChem BioAssay (EPA / NIEHS).

Several values for one entry are separate records, joined by “and”; a condition that tells them apart may be missing. Identical values can stand only once. Records with an inconclusive call do not appear. A structure can be active in one record and inactive in another. Activity calls are given as the source filed them. How the source made its calls: active means hit-call score of the fitted dose curve at least 0.9, where 1 is the maximum; inconclusive means response in the unintended direction; inactive means score below 0.9.

Sequence of Estrogen receptor (Homo sapiens) (P03372 whole entry, looked up): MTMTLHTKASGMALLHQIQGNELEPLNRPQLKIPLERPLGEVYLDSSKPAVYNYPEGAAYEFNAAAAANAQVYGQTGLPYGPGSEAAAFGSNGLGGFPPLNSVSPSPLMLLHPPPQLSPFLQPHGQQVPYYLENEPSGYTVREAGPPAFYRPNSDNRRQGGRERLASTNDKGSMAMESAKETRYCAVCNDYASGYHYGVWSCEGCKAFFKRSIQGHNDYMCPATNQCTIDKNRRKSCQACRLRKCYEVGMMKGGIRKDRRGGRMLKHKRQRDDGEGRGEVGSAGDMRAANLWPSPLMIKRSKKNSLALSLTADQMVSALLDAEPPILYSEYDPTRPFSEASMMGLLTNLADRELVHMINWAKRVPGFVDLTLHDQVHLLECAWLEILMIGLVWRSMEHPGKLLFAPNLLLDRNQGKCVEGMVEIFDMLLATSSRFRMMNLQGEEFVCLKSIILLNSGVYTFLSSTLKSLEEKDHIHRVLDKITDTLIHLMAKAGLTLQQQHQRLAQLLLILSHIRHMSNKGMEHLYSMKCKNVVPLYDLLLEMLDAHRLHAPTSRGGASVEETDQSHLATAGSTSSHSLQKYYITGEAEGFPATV
Sequence of chimpanzee Androgen Receptor (AR), AR (gene 747460) (O97775 whole entry, looked up): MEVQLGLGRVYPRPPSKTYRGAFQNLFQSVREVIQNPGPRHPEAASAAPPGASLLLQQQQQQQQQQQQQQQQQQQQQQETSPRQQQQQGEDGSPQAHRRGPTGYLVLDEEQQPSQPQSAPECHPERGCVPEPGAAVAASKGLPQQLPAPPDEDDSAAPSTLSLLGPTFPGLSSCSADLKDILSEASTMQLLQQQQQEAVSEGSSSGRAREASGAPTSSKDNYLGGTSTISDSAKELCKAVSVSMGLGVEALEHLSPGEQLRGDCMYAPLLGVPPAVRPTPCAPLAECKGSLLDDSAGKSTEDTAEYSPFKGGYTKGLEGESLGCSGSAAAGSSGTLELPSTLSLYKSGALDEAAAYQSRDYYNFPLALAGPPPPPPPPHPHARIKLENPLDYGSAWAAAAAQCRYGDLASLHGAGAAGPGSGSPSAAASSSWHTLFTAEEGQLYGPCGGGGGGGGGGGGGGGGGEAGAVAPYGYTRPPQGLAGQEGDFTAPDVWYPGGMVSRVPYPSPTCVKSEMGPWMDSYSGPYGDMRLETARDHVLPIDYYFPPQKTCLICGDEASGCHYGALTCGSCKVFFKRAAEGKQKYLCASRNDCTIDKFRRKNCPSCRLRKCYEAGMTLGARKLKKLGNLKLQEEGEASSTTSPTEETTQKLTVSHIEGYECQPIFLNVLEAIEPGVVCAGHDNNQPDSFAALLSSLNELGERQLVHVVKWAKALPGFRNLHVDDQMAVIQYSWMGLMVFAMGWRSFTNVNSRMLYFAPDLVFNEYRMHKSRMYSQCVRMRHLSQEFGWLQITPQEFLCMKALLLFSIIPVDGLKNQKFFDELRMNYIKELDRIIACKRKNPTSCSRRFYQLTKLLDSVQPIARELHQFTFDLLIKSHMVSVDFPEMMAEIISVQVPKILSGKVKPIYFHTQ

One experiment deals with Sodium channel protein type 1 subunit alpha (Rattus norvegicus) (UniProt P04774). Kind of experiment: NVS_IC_rNaCh_site2: NovaScreen (NVS) Ion Channel Assay for rat Sodium Channel, Site 2 (NaCh) (AID 2283322).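 Further: hit means loss of radioligand binding signal relative to DMSO so AC50 marks displacement.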 A digest of the protocol: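 Membranes: rat forebrain. Format: competitive radioligand displacement, filter separation, scintillation readout, 1 h exposure. Primary screen in duplicate at 25 uM; actives retested in concentration series.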
Take `NC(=O)N(O)[C@@H]1C=C[C@H](Oc2cccc(Oc3ccc(F)cc3)c2)C1`: the molecule was classed as inactive.
One may read the AC50 as the concentration at which the activity in the assay is half-maximal. Regarding `CCCCCCCCCCCCCC[N+](C)(C)C`, the AC50 is 8.44 µM (active).
Regarding `OC1CCCCC1`, the call was inactive.
Turning to `Cc1oc(-c2ccccc2)nc1CCOc1ccc(C[C@H](Nc2ccccc2C(=O)c2ccccc2)C(=O)O)cc1`, the AC50 is 25 µM (active).
Same read-out and setting: the same measure for `CCN(CC)CCNc1ccc(CNC=O)c2sc3ccc(OC)cc3c(=O)c12`: 12.7 µM (active); for `Nc1cccc2c(N)cccc12`: 18.5 µM (active).
Regarding `CCCOC(=O)c1ccc(O)cc1`, the AC50 is 31.2 µM (active).
Take `CC[C@H](c1ccc(O)cc1)[C@@H](CC)c1ccc(O)cc1`: the molecule was classed as inactive.
As to `CC#C[C@]1(O)CC[C@H]2[C@@H]3CCC4=CC(=O)CCC4=C3[C@@H](c3ccc(N(C)C)cc3)C[C@@]21C`, the AC50 is 6.71 µM (active).
Regarding `CCCOc1sc(C(=O)N2CCC(c3cc(CN)ccc3F)CC2)c(C)c1Br`, the AC50 was 1.01 µM (active).
In the case of `CC(=O)NC1(c2cccc(F)c2)CCN(CC[C@@]2(c3ccc(Cl)c(Cl)c3)CN(c3ccccc3)C(=O)CO2)CC1`, the AC50 was 0.449 µM (active).
Regarding `CCC(=C(c1ccc(O)cc1)c1ccc(OCCN(C)C)cc1)c1ccccc1`, the AC50 was 4.03 µM (active).
For the molecule `O=C(O)Cc1cc(I)c(Oc2cc(I)c(O)c(I)c2)c(I)c1`, the call was inactive.

The target of another experiment is rat Glutamate, AMPA Site (AMPA), Gria1 (gene 50592) (UniProt P19490). Kind of experiment: NVS_LGIC_rAMPA: NovaScreen (NVS) Ligand-Gated Ion Channel Assay for rat Glutamate, AMPA Site (AMPA) (AID 2283324). A digest of the protocol: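 Rat forebrain membranes; radioligand binding read 1 h after dosing by filtration and scintillation counting. Duplicate single-point screen at 25 uM, then concentration-response to 50 uM for threshold hits (e.g. 30% inhibition); loss of signal vs DMSO.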
Sequence of rat Glutamate, AMPA Site (AMPA), Gria1 (gene 50592) (P19490 whole entry, looked up): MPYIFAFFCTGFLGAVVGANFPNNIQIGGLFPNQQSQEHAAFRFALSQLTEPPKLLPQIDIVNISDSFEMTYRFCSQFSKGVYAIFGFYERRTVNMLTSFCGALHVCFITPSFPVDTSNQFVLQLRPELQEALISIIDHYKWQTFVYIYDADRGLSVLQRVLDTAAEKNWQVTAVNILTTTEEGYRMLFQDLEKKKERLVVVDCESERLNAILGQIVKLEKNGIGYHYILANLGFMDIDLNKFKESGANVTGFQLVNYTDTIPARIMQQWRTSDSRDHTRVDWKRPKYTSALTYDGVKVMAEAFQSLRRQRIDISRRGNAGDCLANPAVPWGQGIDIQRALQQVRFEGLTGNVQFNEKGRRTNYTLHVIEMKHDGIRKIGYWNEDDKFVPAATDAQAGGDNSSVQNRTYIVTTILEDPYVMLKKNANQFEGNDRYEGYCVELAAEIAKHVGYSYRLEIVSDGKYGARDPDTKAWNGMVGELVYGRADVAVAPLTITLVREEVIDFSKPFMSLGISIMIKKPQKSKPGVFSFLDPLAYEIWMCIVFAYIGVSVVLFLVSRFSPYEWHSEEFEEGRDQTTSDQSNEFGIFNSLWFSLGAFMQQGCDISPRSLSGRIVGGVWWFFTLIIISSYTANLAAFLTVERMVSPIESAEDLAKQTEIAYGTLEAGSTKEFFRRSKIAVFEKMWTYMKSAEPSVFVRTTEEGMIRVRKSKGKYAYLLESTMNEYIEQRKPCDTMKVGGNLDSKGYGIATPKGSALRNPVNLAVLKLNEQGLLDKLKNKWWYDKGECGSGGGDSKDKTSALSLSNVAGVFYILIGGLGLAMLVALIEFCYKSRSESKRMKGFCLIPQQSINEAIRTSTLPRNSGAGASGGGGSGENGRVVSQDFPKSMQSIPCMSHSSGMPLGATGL
Regarding `COC(=O)CCCCC(=O)OC`, the molecule was classed as inactive.
On to `Cc1cc(C)c(O)c(C)c1`, for which the call was inactive.
As for `NC(=O)N(O)[C@@H]1C=C[C@H](Oc2cccc(Oc3ccc(F)cc3)c2)C1`, the outcome was inactive.
The same measure, in the same setting: the same measure for `CCCCCCCC(=O)O`: “inactive”.
Still for that read-out and setting: the same measure for `CN1CCN(c2ccccc2/C=C2\SCCN(c3ccc(Cl)c(Cl)c3)C2=O)CC1`: “inactive”; for `Cc1cc(CCN2CCN(c3nsc4ccccc34)CC2)cc2c1NC(=O)CC2(C)C`: “inactive”.
Take `CC[C@H](C)[C@@H](C(=O)O)n1sc2ccccc2c1=O`: the molecule was called inactive.

The target in another experiment is human Androgen Receptor (AR), AR (gene 367) (UniProt P10275). Kind of experiment: NVS_NR_hAR: NovaScreen (NVS) Nuclear Receptor Binding Assay for human Androgen Receptor (AR) (AID 2283332). A digest of the protocol: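 Actives from a duplicate 25 uM single-point screen went on to concentration series. Read-out after 20 h was scintillation counting of displaced radioligand in LnCAP extract, with DMSO as baseline.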
Sequence of human Androgen Receptor (AR), AR (gene 367) (P10275 whole entry, looked up): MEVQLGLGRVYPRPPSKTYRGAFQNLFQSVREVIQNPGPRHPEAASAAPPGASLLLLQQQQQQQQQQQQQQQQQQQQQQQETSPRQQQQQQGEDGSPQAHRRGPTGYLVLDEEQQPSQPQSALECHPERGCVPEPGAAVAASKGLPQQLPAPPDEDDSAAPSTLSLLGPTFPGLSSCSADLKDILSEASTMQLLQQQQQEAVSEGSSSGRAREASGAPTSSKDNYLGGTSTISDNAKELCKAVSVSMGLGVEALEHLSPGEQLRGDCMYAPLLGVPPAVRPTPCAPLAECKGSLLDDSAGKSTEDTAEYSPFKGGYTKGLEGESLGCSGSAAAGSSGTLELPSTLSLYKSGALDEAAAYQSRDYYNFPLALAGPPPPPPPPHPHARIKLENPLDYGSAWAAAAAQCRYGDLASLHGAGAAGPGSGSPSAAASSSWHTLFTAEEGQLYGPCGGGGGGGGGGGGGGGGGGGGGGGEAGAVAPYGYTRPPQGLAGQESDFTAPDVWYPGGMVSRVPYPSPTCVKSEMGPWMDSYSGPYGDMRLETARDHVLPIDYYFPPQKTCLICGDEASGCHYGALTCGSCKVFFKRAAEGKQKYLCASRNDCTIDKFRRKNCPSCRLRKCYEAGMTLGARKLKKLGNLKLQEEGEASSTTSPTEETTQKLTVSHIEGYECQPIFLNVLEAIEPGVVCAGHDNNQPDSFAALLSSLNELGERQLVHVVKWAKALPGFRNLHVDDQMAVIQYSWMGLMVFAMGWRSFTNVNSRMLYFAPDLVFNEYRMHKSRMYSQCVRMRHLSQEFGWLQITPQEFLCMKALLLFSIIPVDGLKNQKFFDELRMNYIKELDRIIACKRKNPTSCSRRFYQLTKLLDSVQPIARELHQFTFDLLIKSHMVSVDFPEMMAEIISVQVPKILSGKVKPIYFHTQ
For `Cc1oc(-c2ccccc2)nc1CCOc1ccc(C[C@H](Nc2ccccc2C(=O)c2ccccc2)C(=O)O)cc1`, the AC50 was 1.92 µM (active).
Take `CC[C@H](c1ccc(O)cc1)[C@@H](CC)c1ccc(O)cc1`: the AC50 was 0.416 µM (active) and the outcome was inactive.
On to `CCCCCCCCCCCCc1ccccc1S(=O)(=O)O`, for which the AC50 is 8.85 µM (active).
For the molecule `CCC(=C(c1ccc(O)cc1)c1ccc(OCCN(C)C)cc1)c1ccccc1`, the AC50 was 8.62 nM (active) and 653 nM (active).

Tested on in another experiment: not listed separately
Kind of experiment: NVS_IC_rCaBTZCHL: NovaScreen (NVS) Ion Channel Assay for Calcium Channel, Type L, Benzothiazepine Site (CaBTZCHL) (AID 2283337). On the procedure: NVS_IC_rCaBTZCHL is a biochemical, single-readout assay that uses extracted gene-proteins from Rat cortical membranes in a tissue-based cell-free assay. Measurements were taken 1.5 hours after chemical dosing in a 48-well plate.NVS_IC_rCaBTZCHL is one of one assay component(s) measured or calculated from the NVS_IC_rCaBTZCHL assay. It is designed to make measurements of radioligand binding, a form of binding reporter, as detected with scintillation counting signals by Filter-based radiodetection technology.Data from the assay component NVS_IC_rCaBTZCHL was analyzed into 1 assay endpoint. This assay endpoint, NVS_IC_rCaBTZCHL, was analyzed in the positive analysis fitting direction relative to DMSO as the negative control and baseline of activity. Using a type of binding reporter, loss-of-signal activity can be used to understand changes in the binding as they relate to the gene Cacna1a. Furthermore, this assay endpoint can be referred to as a primary readout, because the performed assay has only produced 1 assay endpoint. To generalize the intended target to other relatable targets, this assay endpoint is annotated to the ion channel intended target family, where the subfamily is calcium channel.
Binding assays used specific radioligands (tritiated, iodinated) with non-radioactive competitive displacement ligands in agonist or antagonist protocols (as indicated) and various reference compounds and inhibitors to titrate specific binding to receptors and transporters. Most enzyme assays (CYPs, kinases, phosphatases, proteases, HDACs) used recombinant protein and specific substrates (fluorescence mostly, some colorimetric and radioactive) and inhibitors, followed by a biochemical separation of substrate and product. All assays for the biochemical HTS were initially run in duplicate at a single concentration (10 uM for CYP450 assays and 25 uM for all others). […] Each assay was run with positive and negative controls, and concurrent controls on every plate. The follow-up (secondary) screen tested active chemical-pairs in concentration series, as well as a few additional assays not tested in the primary screen, some selected negative inactives, and several cases re-run in the concentration series for confirmatory purposes.
For the molecule `CCCCCCCC(=O)O`, the outcome was inactive.
Regarding `CCN(CC)CCNc1ccc(CNC=O)c2sc3ccc(OC)cc3c(=O)c12`, the AC50 is 19.2 µM (active).
On the same count and under the same terms, the same measure for `CCCOc1sc(C(=O)N2CCC(c3cc(CN)ccc3F)CC2)c(C)c1Br`: 3.64 µM (active); for `CC(=O)NC1(c2cccc(F)c2)CCN(CC[C@@]2(c3ccc(Cl)c(Cl)c3)CN(c3ccccc3)C(=O)CO2)CC1`: 0.835 µM (active).
Same read-out and setting: the same measure for `CCC(=C(c1ccc(O)cc1)c1ccc(OCCN(C)C)cc1)c1ccccc1`: 0.589 µM (active).

A further experiment has as its system guinea pig Histamine Receptor (H2), gene 100729734. Nature of the experiment: NVS_GPCR_gH2: NovaScreen (NVS) G Protein-Coupled Receptor Assay for guinea pig Histamine Receptor (H2) (AID 2283342). A digest of the protocol: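 Radioligand displacement on guinea pig striatal membranes, 1 h after dosing, filter-based scintillation counting; loss of signal versus DMSO. Single-point screen at 25 uM in duplicate, then concentration-response up to 50 uM.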
`NC(=O)N(O)[C@@H]1C=C[C@H](Oc2cccc(Oc3ccc(F)cc3)c2)C1`: the molecule was classed as inactive.
Take `CCN(CC)CCNc1ccc(CNC=O)c2sc3ccc(OC)cc3c(=O)c12`: the AC50 is 11.3 µM (active).
With `CC#C[C@]1(O)CC[C@H]2[C@@H]3CCC4=CC(=O)CCC4=C3[C@@H](c3ccc(N(C)C)cc3)C[C@@]21C`, the molecule was classed as inactive.
With `CCCOc1sc(C(=O)N2CCC(c3cc(CN)ccc3F)CC2)c(C)c1Br`, the AC50 was 7.46 µM (active).
Regarding `CC(=O)NC1(c2cccc(F)c2)CCN(CC[C@@]2(c3ccc(Cl)c(Cl)c3)CN(c3ccccc3)C(=O)CO2)CC1`, the AC50 was 8.91 µM (active).
`CCC(=C(c1ccc(O)cc1)c1ccc(OCCN(C)C)cc1)c1ccccc1`: the AC50 is 1.33 µM (active).

In the next experiment the target is human Constitutive Androstane Receptor (CAR), NR1I3 (gene 9970) (UniProt Q14994). Kind of experiment: NVS_NR_hCAR_Antagonist: NovaScreen (NVS) Nuclear Receptor Binding Assay for human Constitutive Androstane Receptor Antagonism (CAR) (AID 2283344). An outline of the steps: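 Cell-free TR-FRET binding read 1 h after dosing, antagonist mode; loss of signal versus DMSO baseline. Primary screen in duplicate at a single 25 uM; actives retested in concentration series.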
Sequence of human Constitutive Androstane Receptor (CAR), NR1I3 (gene 9970) (Q14994 whole entry, looked up): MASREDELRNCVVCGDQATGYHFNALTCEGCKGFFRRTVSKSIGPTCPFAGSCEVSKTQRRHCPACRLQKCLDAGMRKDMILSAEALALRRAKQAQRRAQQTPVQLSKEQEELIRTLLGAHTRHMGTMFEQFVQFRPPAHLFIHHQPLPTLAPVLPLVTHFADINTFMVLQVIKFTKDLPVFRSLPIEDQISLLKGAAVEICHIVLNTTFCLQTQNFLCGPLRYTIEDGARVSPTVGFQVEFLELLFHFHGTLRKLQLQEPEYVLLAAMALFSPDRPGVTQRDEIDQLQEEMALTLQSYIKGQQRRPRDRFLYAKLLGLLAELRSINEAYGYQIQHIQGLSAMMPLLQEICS
On to `CCCCCCCC(=O)O`, for which the molecule was classed as inactive.
Turning to `CC[C@H](c1ccc(O)cc1)[C@@H](CC)c1ccc(O)cc1`, the AC50 is 0.00229 µM (active).
On the same count and under the same terms, the same measure for `CCCCCCCCCCCCc1ccccc1S(=O)(=O)O`: 10.9 µM (active).
As for `O=C(OCCOCCOC(=O)c1ccccc1)c1ccccc1`, the molecule was called inactive.
Turning to `CCC(=C(c1ccc(O)cc1)c1ccc(OCCN(C)C)cc1)c1ccccc1`, the AC50 was 18.2 µM (active).

The next experiment concerns the target chimpanzee Androgen Receptor (AR), AR (gene 747460) (UniProt O97775). Nature of the experiment: NVS_NR_cAR: NovaScreen (NVS) Nuclear Receptor Binding Assay for chimpanzee Androgen Receptor (AR) (AID 2283346).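 Further: radioligand displacement from AR measured by scintillation counting in a cell-free assay.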 A digest of the protocol:
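Cell-free radioligand displacement using receptor protein extracted from Sf9/Sf21 cells; bound radioligand measured by scintillation counting 72 hours after chemical dosing. Loss of signal versus DMSO baseline indicates binding; primary screen single-concentration in duplicate at 25 uM, actives followed in concentration series.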
As to `CCCCCCCCCCCCCC[N+](C)(C)C`, the outcome was inactive.
As to `Cc1oc(-c2ccccc2)nc1CCOc1ccc(C[C@H](Nc2ccccc2C(=O)c2ccccc2)C(=O)O)cc1`, the outcome was inactive.
In the case of `CCN(CC)CCNc1ccc(CNC=O)c2sc3ccc(OC)cc3c(=O)c12`, the call was inactive.
Consider `CCCOC(=O)c1ccc(O)cc1`, for which the result was inactive.
`CC[C@H](c1ccc(O)cc1)[C@@H](CC)c1ccc(O)cc1`: the outcome was inactive.
Regarding `CC#C[C@]1(O)CC[C@H]2[C@@H]3CCC4=CC(=O)CCC4=C3[C@@H](c3ccc(N(C)C)cc3)C[C@@]21C`, the AC50 is 16.7 nM (active) and 46.7 nM (active).
Take `CCC(=C(c1ccc(O)cc1)c1ccc(OCCN(C)C)cc1)c1ccccc1`: the AC50 is 6.21 µM (active) and 12.9 µM (active).

Another experiment has as its target Estrogen receptor (Homo sapiens) (UniProt P03372). Kind of experiment: NVS_NR_hER: NovaScreen (NVS) Nuclear Receptor Binding Assay for human Estrogen Receptor (ER) (AID 2283348). A digest of the protocol:
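Cell-free radioligand binding with protein extracted from MCF7 cells; scintillation counting 18 hours after dosing. Loss of signal versus DMSO baseline read as displacement; primary single-concentration screen at 25 uM in duplicate, actives retested in concentration series.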
In the case of `Cc1cc(C)c(O)c(C)c1`, the outcome was inactive.
Same read-out and setting: the same measure for `NC(=O)N(O)[C@@H]1C=C[C@H](Oc2cccc(Oc3ccc(F)cc3)c2)C1`: “inactive”.
Take `CCCCCCCCCCCCCC[N+](C)(C)C`: the AC50 is 35 µM (active).
In the case of `OC1CCCCC1`, the concentration at half-maximal activity (AC50) is 0.0267 µM (active) and the molecule was classed as inactive.
As for `Cc1oc(-c2ccccc2)nc1CCOc1ccc(C[C@H](Nc2ccccc2C(=O)c2ccccc2)C(=O)O)cc1`, the molecule was classed as inactive.
Regarding `CCN(CC)CCNc1ccc(CNC=O)c2sc3ccc(OC)cc3c(=O)c12`, the molecule was classed as inactive.
Turning to `CCCOC(=O)c1ccc(O)cc1`, the AC50 is 6.72 µM (active) and 10.6 µM (active).
Take `Cc1cc(CCN2CCN(c3nsc4ccccc34)CC2)cc2c1NC(=O)CC2(C)C`: the molecule was called inactive.
For `CC[C@H](c1ccc(O)cc1)[C@@H](CC)c1ccc(O)cc1`, the AC50 was 0.0334 nM (active) and 2.46 nM (active) and 2.68 nM (active).
Still for that read-out and setting: the same measure for `CCCCCCCCCCCCc1ccccc1S(=O)(=O)O`: 40.6 µM (active).
Take `O=C(O)Cc1cc(I)c(Oc2cc(I)c(O)c(I)c2)c(I)c1`: the molecule was called inactive.
